Results on 13 compounds are retold here after PubChem BioAssay.

Calls of active or inactive are those of the source.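 Rule for the calls, unless noted: active = inhibition at or above 50% at 10 µM; inactive = inhibition below 50%.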

Test [1] can be described thus: inhibitors of TNFa-induced NFkB p65 translocation, primary screen, imaging, HUVEC, MLSMR starter and 10KST1 sets (AID 438;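 active = inhibition above 20% together with a positive visual image hit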;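 note: compound added about 3h40 before a 20 min TNFalpha stimulation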;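 for inhibition: signal is the nuclear over cytoplasmic p65 intensity ratio per well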). Particulars: HUVEC TNFa-induced p65 nuclear translocation; cell count: measured here: nuclei count (cytotoxicity indicator), at 2.08 µM; inhibition: at 2 µM, stronger effect = higher value, 0% TNFa-plus-vehicle, 100% no-TNFa wells.
The nature of test [2]: reduction of polyQ htt aggregates in cells – imaging, exon1htt(103Q)mCFP cells, high-content imaging, primary screen (AID 483;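 active = visual image review flags a hit and inhibition of aggregation exceeds 20%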;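 note: compound exposure lasted 3 days before fixation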;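 for nuclei count: percent of the per-plate median nuclei count of sample wells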). Particulars: exon1htt(103Q)mCFP cell line, aggregate imaging, at 2 µM; inhibition of aggregation: stronger effect = higher value; nuclei count: measured here: cell count, toxicity.
A short description of test [3]: endothelial E-selectin expression blockers – imaging, HUVEC, immunofluorescence, MLSMR starter and 10KST1 sets, primary screen (AID 487;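 active = visually confirmed hit in the image check and inhibition above 20%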;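 for inhibition: signal is fraction of cell area covered by stained E-selectin grains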;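 for nuclei count: 100% = median nuclei count of all wells on the same plate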). Particulars: HUVEC TNFalpha-induced E-selectin immunofluorescence imaging, at 2 µM; inhibition: stronger effect = higher value; nuclei count: measured here: cell number, toxicity.
Test [4] concerns the target Voltage-gated potassium channel subunit beta-2 (Rattus norvegicus) (UniProt P62483). Put plainly: inhibitors of rat Kvbeta2 reductase activity – biochemical, NADPH fluorescence, primary screen (AID 622;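 active = fluorescence slope higher than the sample average by over 3 SD, cut at about -0.22 in these data, passing the limit was not always enough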;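 note: slope of raw intensity against log time taken from 70 to 1610 s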). The following applies: recombinant KvBeta, 4-cyanobenzaldehyde reduction, at 10 µM, stronger effect = higher value.
Test [5] shares this target. The test is described as follows: enhancers of rat Kvbeta2 NADPH turnover – biochemical, NADPH fluorescence, primary screen (AID 623;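 active = NADPH fluorescence slope more negative than the mean of all samples by about 3 SD, 99.7% confidence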;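 note: fluorescence intensity change per second fitted from 20 to 320 s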). The following applies: Recombinant KvBeta, NADPH fluorescence decrease slope, 10 min; at 10 µM; stronger effect = lower value.
The target in test [6] is Alpha-2C adrenergic receptor (Homo sapiens) (UniProt P18825). Put plainly: compounds altering alpha2C-coupled GIRK flux – cell-based, HEK293 alpha2C/GIRK1/2, thallium flux, primary screen (AID 624;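 active = fluorescence slope after compound addition differing from the mean of all screened samples at 99.7% confidence, in either direction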;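 note: slope of fluorescence ratio to pre-addition baseline per second over 15 to 24 s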). Particulars: thallium flux BTC fluorescence, at 10 µM, actives lie on both sides.
Test [7] in a line: blockers of RIG-like receptor reporter activation – cell-based, Sendai virus stimulus, luciferase, 10K MLSCN set, TLR/RLR signaling modifier project, primary screen (AID 602276).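 Note: firefly luciferase from ISG56 promoter only with Renilla not read in this screen; 0% = Sendai virus plus DMSO and 100% = medium plus DMSO without virus.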 Particulars: HEK293 RL24 IRF3 luciferase reporter, at 10 µM, stronger effect = higher value.
Test [8] is described as follows: TLR3 IRF3 reporter activation blockers – cell-based, poly I:C stimulus, luciferase, 10K MLSCN set, primary screen (AID 602277;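 active = inhibition of the reporter signal at or above 50%; inactive = inhibition below 50%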). Particulars: HEK293-TLR3 RL24 IRF3 luciferase reporter, at 10 µM, stronger effect = higher value. Background: In a reporter assay the amount or activity of a reporter protein is the signal.

Chain of Voltage-gated potassium channel subunit beta-2 (Rattus norvegicus) (P62483 whole entry, looked up): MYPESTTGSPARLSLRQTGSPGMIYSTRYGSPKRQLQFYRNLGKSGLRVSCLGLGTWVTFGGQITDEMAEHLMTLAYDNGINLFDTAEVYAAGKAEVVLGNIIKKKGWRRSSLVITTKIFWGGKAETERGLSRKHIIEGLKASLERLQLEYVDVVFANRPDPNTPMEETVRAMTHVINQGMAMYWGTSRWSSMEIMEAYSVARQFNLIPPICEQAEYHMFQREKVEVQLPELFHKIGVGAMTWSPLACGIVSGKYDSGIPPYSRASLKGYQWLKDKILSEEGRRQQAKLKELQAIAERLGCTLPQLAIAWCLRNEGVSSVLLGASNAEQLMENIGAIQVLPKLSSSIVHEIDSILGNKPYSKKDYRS
Chain of Alpha-2C adrenergic receptor (Homo sapiens) (P18825 whole entry, looked up): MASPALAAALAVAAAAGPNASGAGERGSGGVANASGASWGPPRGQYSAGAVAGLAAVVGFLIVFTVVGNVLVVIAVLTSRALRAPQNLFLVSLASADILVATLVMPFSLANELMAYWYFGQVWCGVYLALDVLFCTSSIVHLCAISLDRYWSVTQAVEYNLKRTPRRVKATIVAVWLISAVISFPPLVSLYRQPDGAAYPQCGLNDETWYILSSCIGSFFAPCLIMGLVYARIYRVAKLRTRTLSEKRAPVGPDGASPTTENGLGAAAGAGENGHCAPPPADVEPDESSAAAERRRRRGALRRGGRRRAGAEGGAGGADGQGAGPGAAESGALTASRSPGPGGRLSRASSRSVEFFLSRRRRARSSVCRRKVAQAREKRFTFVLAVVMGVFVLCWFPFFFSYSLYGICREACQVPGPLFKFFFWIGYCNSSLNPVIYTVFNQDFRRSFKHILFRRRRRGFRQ

In the case of `COCCNC(=O)C1CCCN(c2ncccn2)C1` (stereo not drawn), in test [1], the cell count was 648. Further, the inhibition (in general, the change of the read-out against control, counted positive when it falls) in test [1] is 7.5% (inactive); in test [3], 98.1% (active); in test [7], 14.2% (inactive); in test [8], 20.8% (inactive). In addition, the inhibition of aggregation in test [2] was 5.6% (inactive). Besides, the nuclei count in test [2] was found to be 100%; in test [3], 76.1%. The fluorescence slope in test [4] was -0.539 (inactive). Further, in test [5], the NADPH fluorescence slope is -6.8e-05 (inactive). The slope in test [6] was 0.00583 (inactive).

For the compound `CCN1CCN(C(CNC(=O)c2ccc3c(c2)OCO3)c2cccnc2)CC1` (stereo not drawn), in test [1], the cell count was determined as 796. Besides, the inhibition is -13.5% (inactive) in test [1], -10.9% (inactive) in test [3], -18.9% (inactive) in test [7] and -1.81% (inactive) in test [8]. Besides, the inhibition of aggregation in test [2] is 0.6% (inactive). The nuclei count came out at 98% in test [2] and 109% in test [3]. Further, the fluorescence slope in test [4] is -0.541 (inactive). Moreover, the NADPH fluorescence slope in test [5] was 1.4e-05 (inactive). In test [6], the slope was 0.00612 (inactive).

Regarding `Cc1cc(=O)oc2c1c(C)nn2-c1ccc(C(=O)OC(C)C)cc1`, in test [1], the cell count was found to be 741. Further, the inhibition in test [1] was -2.9% (inactive); in test [3], -67.2% (inactive); in test [7] it was 8% (inactive); in test [8], 26.1% (inactive). In addition, in test [2], the inhibition of aggregation was -39.6% (inactive). Further, the nuclei count in test [2] and in test [3] was 106% each time. For the same compound, in test [4], the fluorescence slope is -0.529 (inactive). For the same compound, the NADPH fluorescence slope in test [5] was -1.2e-05 (inactive). In addition, the slope in test [6] was 0.00612 (inactive).

For the compound `COc1ccc(NS(=O)(=O)c2ccc(NC(C)=O)cc2)cc1OC`, the cell count in test [1] amounted to 352. Further, the inhibition was -8.4% (inactive) in test [1], -3.3% (inactive) in test [3], -6.14% (inactive) in test [7] and -66.4% (inactive) in test [8]. For the same compound, the inhibition of aggregation in test [2] is 2.1% (inactive). Besides, the nuclei count is 99.6% in test [2] and 76.2% in test [3]. Further, the fluorescence slope in test [4] is -0.379 (inactive). In test [5], the NADPH fluorescence slope is 1.1e-05 (inactive). Moreover, the slope in test [6] is 0.00616 (inactive).

Consider `O=C(c1ccco1)N1CCN(c2cccc(Cl)c2)CC1`, for which, in test [1], the cell count worked out at 665. The inhibition in test [1] was -1.9% (inactive); in test [3], 24.2% (inactive); in test [7] it was -26.6% (inactive); in test [8], -76.9% (inactive). Further, the inhibition of aggregation in test [2] is 5.4% (inactive). Moreover, the nuclei count was 115% in test [2] and 91.6% in test [3]. For the same compound, the fluorescence slope in test [4] is -0.507 (inactive). Further, the NADPH fluorescence slope in test [5] is -7.7e-05 (inactive). In test [6], the slope is 0.00406 (inactive).

As for `COC(=O)c1ccc(NC(=O)CN2CCCC2)cc1`, the cell count in test [1] is 612. Moreover, the inhibition in test [1] was -11.4% (inactive); in test [3] it was 51.6% (inactive); in test [7] it was 9.14% (inactive); in test [8], 7.68% (inactive). Further, the inhibition of aggregation in test [2] is 13.1% (inactive). Also, the figures for the nuclei count in test [2] and in test [3] were 107% and 141%, respectively. Moreover, the fluorescence slope in test [4] is -0.514 (inactive). The NADPH fluorescence slope in test [5] is -6.2e-05 (inactive). Further, the slope in test [6] was 0.00467 (inactive).

With `COc1cc2c(cc1NC(=O)COC(=O)Cn1cnc3ccccc31)oc1ccccc12`, the cell count in test [1] came out at 403. The inhibition in test [1] was 7.7% (inactive); in test [3], -2.1% (inactive); in test [7], 20.9% (inactive); in test [8] it was 9.12% (inactive). Further, in test [2], the inhibition of aggregation was -10.9% (inactive). Moreover, the nuclei count turned out to be 86.8% in test [2] and 110% in test [3]. Moreover, the fluorescence slope in test [4] is -0.533 (inactive). The NADPH fluorescence slope in test [5] was -2.6e-05 (inactive). Moreover, the slope in test [6] is 0.00618 (inactive).

For the compound `Cc1onc(-c2ccccc2)c1C(=O)Nc1ccc(S(=O)(=O)N2CCCCC2)cc1`, the cell count in test [1] stood at 786. In addition, the inhibition in test [1] is 7.8% (inactive); in test [3] it was -35.5% (inactive); in test [7], 15.1% (inactive); in test [8] it was 32.9% (inactive). Moreover, the inhibition of aggregation in test [2] is -10.9% (inactive). For the same compound, the values for the nuclei count in test [2] and in test [3] were 97.3% and 108%, respectively. For the same compound, the fluorescence slope in test [4] was -0.599 (inactive). Further, in test [5], the NADPH fluorescence slope was -5.5e-06 (inactive). The slope in test [6] was 0.00592 (inactive).

`Cc1ccc(-c2nn(-c3ccccc3)cc2CN(Cc2ccccc2)C(=O)CCC(=O)O)o1`: the cell count in test [1] stood at 329. In addition, the inhibition in test [1] was 7.1% (inactive); in test [3], -66.8% (inactive); in test [7], 12.8% (inactive); in test [8], 19.6% (inactive). The inhibition of aggregation in test [2] is -24.5% (inactive). Also, the nuclei count in test [2] was 107%; in test [3] it was 120%. The fluorescence slope in test [4] is -0.429 (inactive). In addition, the NADPH fluorescence slope in test [5] is -2.6e-05 (inactive). For the same compound, the slope in test [6] is 0.00807 (inactive).

Regarding `O=C(c1cccnc1)N1CCc2ccccc21`, in test [1], the cell count was 414. Further, the inhibition in test [1] is 3% (inactive); in test [3] it was 24.6% (inactive); in test [7], 10% (inactive); in test [8] it was 43.9% (inactive). In test [2], the inhibition of aggregation was 1.6% (inactive). Moreover, the nuclei count is 108% in test [2] and 95.4% in test [3]. In test [4], the fluorescence slope was -0.468 (inactive). In addition, the NADPH fluorescence slope in test [5] was 1.9e-05 (inactive). In test [6], the slope is 0.00635 (inactive).

On to `Cc1cccc(NC(=O)c2cc(NC(=O)c3ccco3)ccc2Cl)n1`, for which the cell count in test [1] was found to be 678. For the same compound, the inhibition in test [1] was -2.8% (inactive); in test [3], 19.9% (inactive); in test [7], 1.7% (inactive); in test [8], -7.38% (inactive). Also, in test [2], the inhibition of aggregation was 16.4% (inactive). Besides, the values for the nuclei count in test [2] and in test [3] were 83.5% and 98%, respectively. Besides, in test [4], the fluorescence slope is -0.529 (inactive). Also, in test [5], the NADPH fluorescence slope was 1.5e-06 (inactive). For the same compound, the slope in test [6] is 0.00521 (inactive).

For `O=S(=O)(c1ccccc1)N1CCN(S(=O)(=O)c2ccccc2)C1`, the cell count in test [1] worked out at 281. Moreover, the inhibition was 5.1% (inactive) in test [1], -60.7% (inactive) in test [3], 10.4% (inactive) in test [7] and 13.2% (inactive) in test [8]. Besides, in test [2], the inhibition of aggregation is -0.4% (inactive). For the same compound, the nuclei count came out at 95% in test [2] and 96.4% in test [3]. Moreover, the fluorescence slope in test [4] was -0.337 (inactive). Besides, the NADPH fluorescence slope in test [5] was -5.3e-05 (inactive). Further, the slope in test [6] was 0.00677 (inactive).

Turning to `CCOC(=O)c1sc(NC(=O)CSc2n[nH]c(-c3ccccc3)n2)c(C#N)c1C`, the cell count in test [1] came to 634. Also, the inhibition is -4.4% (inactive) in test [1], 106% (active) in test [3], 7.86% (inactive) in test [7] and -25.2% (inactive) in test [8]. The inhibition of aggregation in test [2] is -7.1% (inactive). Besides, the nuclei count in test [2] came to 94%; in test [3] it was 122%. The fluorescence slope in test [4] is -0.393 (inactive). Further, in test [5], the NADPH fluorescence slope is 2.8e-05 (inactive). The slope in test [6] was 0.00567 (inactive).
